Data published in PubChem BioAssay (Tox21).
Values without a mark were called inactive. Results filed as inconclusive are left out. A call without a number means that no potency is given here. The source made the active and inactive calls. Unless noted, the call rests on the fitted dose curve; in most records, active means well fitted curve in the direction sought with a large enough effect in the repeat runs; inconclusive means weak or mixed curves; inactive means no such curve, though single readings can be large; an effect the other way counts as inactive or inconclusive.

Legend:
[1] = qHTS assay to identify small molecule agonists of the hypoxia (HIF-1) signaling pathway - cell viability counter screen (AID 1224844; calls by dose curve; further: nearly all actives have a fitted effect of over 50% in size; further: potency means the concentration at half of the fitted maximal effect)
Outline: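 HRE-bla ME-180 cells in medium with 0.5% dialyzed FBS were preincubated 5 hrs at 37C, exposed to compounds for 17 hrs, then viability was read as CellTiter-Glo luminescence after 30 min at room temperature, in the reporter wells.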

[2] = qHTS assay to identify small molecule agonists of H2AX - cell viability counter screen (AID 1224847; calls by dose curve; further: nearly all actives have a fitted effect of over 30% in size; further: potency means the concentration at half of the fitted maximal effect)
Outline: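 Quantitative HTS viability measurement: CHO-K1 wild-type cells in serum (10% FBS) medium, short 3 hr drug exposure at 37C with 0.76% DMSO, CellTiter-Glo luminescent detection.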

[3] = qHTS RealTime-Glo MT Cell Viability Assay in HepG2 cells - 24 hour (AID 1224867); further: nearly all actives have a fitted effect of over 50% in size
Outline: (§1)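 Luminescence read-out: viable HepG2 cells reduce a prosubstrate to a NanoLuc substrate, giving a signal proportional to live cell number. Reads taken at 0, 8, 16, 24, 32 and 40 h of compound exposure at 37 C.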

[4] = qHTS RealTime-Glo MT Cell Viability Assay in HEK293 cells - 32 hour (AID 1224868); further: nearly all actives have a fitted effect of over 50% in size; further: potency means the concentration at half of the fitted maximal effect
Outline: (§2)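 Nonlytic real-time viability readout: viable cells convert prosubstrate to NanoLuc substrate, giving luminescence proportional to live cell number. HEK293, 600 cells/well, compound added after 5 h, continuous culture at 37 C.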

[5] = A CellTox Green Cytotoxicity Assay to monitor cytotoxicity in HEK293 cells - 0 hour (AID 1224869); further: nearly all actives have a fitted effect of over 50% in size; further: potency means the concentration at half of the fitted maximal effect
Outline: (§3)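 HEK293 cells premixed with CellTox Green dye were seeded at 600 cells/well and left 5 h at 37 C/5% CO2 before pin transfer of 23 nL compound in DMSO. Fluorescence from dye bound to dead-cell DNA was read during 40 h treatment.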

[6] = qHTS RealTime-Glo MT Cell Viability Assay in HepG2 cells - 40 hour (AID 1224870); further: nearly all actives have a fitted effect of over 50% in size
Outline: (§4)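 HepG2 cells (600/well) mixed with RealTime-Glo MT reagent, settled 5 h at 37 C/5% CO2 before compound addition. Nonlytic NanoLuc luminescence from viable-cell prosubstrate reduction read repeatedly during 40 h treatment at 37 C.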

[7] = A CellTox Green Cytotoxicity Assay to monitor cytotoxicity in HEK293 cells - 40 hour (AID 1224871); further: nearly all actives have a fitted effect of over 45% in size; further: potency means the concentration at half of the fitted maximal effect
Outline: as §3

[8] = qHTS RealTime-Glo MT Cell Viability Assay in HEK293 cells - 16 hour (AID 1224872)
Outline: as §2

[9] = qHTS RealTime-Glo MT Cell Viability Assay in HepG2 cells - 8 hour (AID 1224873); further: nearly all actives have a fitted effect of over 55% in size
Outline: as §4

[10] = qHTS RealTime-Glo MT Cell Viability Assay in HEK293 cells - 40 hour (AID 1224874); details: RealTime-Glo luminescence; max response: stronger effect = lower value; further: nearly all actives have a fitted effect of over 50% in size; further: potency means the concentration at half of the fitted maximal effect
Outline: (§5)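 HEK293 cells mixed with RealTime-Glo reagents (NanoLuc plus cell-permeant prosubstrate) at 600 cells/well, preincubated 5 h at 37 C/5% CO2, then given 23 nL compound in DMSO. Nonlytic luminescence from viable cells was read at 0, 8, 16, 24, 32 and 40 h.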

[11] = A CellTox Green Cytotoxicity Assay to monitor cytotoxicity in HEK293 cells - 24 hour (AID 1224875); further: nearly all actives have a fitted effect of over 45% in size; further: potency means the concentration at half of the fitted maximal effect
Outline: as §3

[12] = qHTS RealTime-Glo MT Cell Viability Assay in HepG2 cells - 32 hour (AID 1224877); further: nearly all actives have a fitted effect of over 55% in size
Outline: as §1

[13] = A CellTox Green Cytotoxicity Assay to monitor cytotoxicity in HepG2 cells - 40 hour (AID 1224879); further: nearly all actives have a fitted effect of over 40% in size; further: potency means the concentration at half of the fitted maximal effect
Outline: (§6)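 HepG2 cells were seeded together with the CellTox Green dye at 600 cells/well, left 5 h at 37 C/5% CO2, then given compounds in DMSO. Fluorescence from dye bound to dead-cell DNA was read repeatedly over 40 h of treatment at 37 C.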

[14] = qHTS RealTime-Glo MT Cell Viability Assay in HEK293 cells - 0 hour (AID 1224880); further: top concentration of the series differs between compounds; nearly all actives have a fitted effect of over 45% in size
Outline: as §5

[15] = qHTS assay to identify small molecule agonists of the hypoxia (HIF-1) signaling pathway (AID 1224846; active means well fitted activation curve with a large enough effect in the signal ratio in the repeat runs, not every such curve was filed as active; the % refers to the signal ratio)
Outline: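 HRE-bla ME-180 cells (beta-lactamase reporter under hypoxia response element) were plated at 2,000 cells/well in medium with 0.5% dialyzed FBS, rested 5 hrs, then given compounds in DMSO for 17 hrs at 37C, 5% CO2. Reporter induction was read with CCF4-AM FRET substrate.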

[16] = qHTS assay to identify small molecule agonists of the estrogen related receptor (ERR) signaling pathway from Tox21 library (AID 1224849; calls by dose curve; further: nearly all actives have a fitted effect of over 15% in size); details: ERR reporter cell line, ONE-Glo luciferase, 18 h; at 92.4 µM (top of the series) unless noted
Outline: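 ERR reporter cell line (NTP) seeded, rested 6 h at 37 C/5% CO2, then pinned with Tox21 compounds in DMSO. After 18 h at 37 C, ONE-Glo luciferase luminescence was read following 30 min at room temperature.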

[17] = qHTS assay to identify small molecule antagonists of the estrogen related receptor (ERR) signaling pathway from Tox21 library (AID 1224848); further: nearly all actives have a fitted effect of over 50% in size; further: potency means the concentration at half of the fitted maximal effect
Outline: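 Luminescent reporter read-out (ONE-Glo) from NTP's ERR cell line after 18 h treatment at 37 C with DMSO-dissolved Tox21 compounds; cells pre-plated 6 h beforehand at 2,000 per well.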

[18] = A CellTox Green Cytotoxicity Assay to monitor cytotoxicity in HepG2 cells - 16 hour (AID 1224876); further: nearly all actives have a fitted effect of over 45% in size; further: potency means the concentration at half of the fitted maximal effect
Outline: as §6

[19] = A CellTox Green Cytotoxicity Assay to monitor cytotoxicity in HepG2 cells - 24 hour (AID 1224878); further: nearly all actives have a fitted effect of over 45% in size; further: potency means the concentration at half of the fitted maximal effect
Outline: as §6

Structure (SMILES)	Potency [1]	Potency [2]	Potency [3]	Potency [4]	Potency [5]	Potency [6]	Potency [7]	Potency [8]	Potency [9]	max response [10] [%]	Potency [11]	Potency [12]	Potency [13]	Potency [14]	outcome [15]	activity change, positive = activation [16] [%]	Potency [17]	Potency [18]	Potency [19]	Potency [10]
CC(C)CCCC(C)CCO (stereo not drawn)	inactive	inactive	inactive	inactive	inactive	inactive	inactive	inactive	inactive	14.4	inactive	inactive	inactive	inactive	–	–	–	–	–	–
CC(C)(C)c1cc(CO)cc(C(C)(C)C)c1O	inactive	–	inactive	–	inactive	inactive	inactive	–	inactive	–	inactive	inactive	–	inactive	inactive	-33.2	–	–	–	–
CCCCOC(=O)/C=C\C(=O)OCCCC	inactive	inactive	–	–	inactive	inactive	–	inactive	inactive	-0.0674	inactive	inactive	–	inactive	inactive	-7.95	inactive	inactive	inactive	–
CC(C)c1ccccc1C(C)C	inactive	inactive	inactive	–	inactive	inactive	–	inactive	inactive	-23.5	inactive	inactive	inactive	inactive	inactive	–	–	inactive	–	–
CN(C)CCCNCCCN	inactive	inactive	inactive	–	inactive	inactive	inactive	–	inactive	24.4	inactive	inactive	–	inactive	inactive	–	–	–	–	–
Cc1ccc(C(N)=O)cc1N	inactive	–	inactive	inactive	inactive	–	–	inactive	inactive	10	inactive	inactive	inactive	–	inactive	-0.06	inactive	inactive	inactive	–
Cc1ccc2c(ccc3ccccc32)c1	inactive	–	inactive	–	inactive	inactive	inactive	–	–	–	inactive	inactive	inactive	inactive	inactive	–	–	inactive	inactive	–
CC/C(=C\C(=N/O)C(N)=O)C(C)[N+](=O)[O-] (stereo not drawn)	inactive	inactive	–	inactive	inactive	inactive	–	inactive	inactive	22.3	–	inactive	inactive	inactive	–	4.01	inactive	inactive	inactive	–
O=C(Cl)c1ccc([N+](=O)[O-])cc1	inactive	inactive	inactive	inactive	inactive	–	inactive	inactive	inactive	7.36	inactive	–	inactive	inactive	inactive	–	–	inactive	inactive	–
NCCCOCCOCCOCCCN	15.5 µM (active)	inactive	inactive	inactive	inactive	inactive	inactive	inactive	inactive	-18	inactive	inactive	inactive	inactive	–	–	–	–	–	–
Oc1ccc2c(c1)OCO2	inactive	–	inactive	inactive	inactive	–	inactive	inactive	–	-2.1	inactive	inactive	inactive	inactive	inactive	–	–	inactive	–	–
Cn1c(N)nc2nc[nH]c2c1=O	inactive	inactive	inactive	–	inactive	inactive	inactive	–	inactive	–	inactive	inactive	21.6 µM (active)	inactive	inactive	–	–	inactive	inactive	–
CC1(C)[C@H]2CC[C@]1(C)[C@H](O)C2	inactive	1.6 µM (active)	inactive	inactive	inactive	inactive	inactive	inactive	–	-5.57	inactive	inactive	inactive	inactive	–	–	–	inactive	inactive	–
O=C(O)Cc1cc(I)c(Oc2ccc(O)c(I)c2)c(I)c1	38.9 µM (active)	inactive	inactive	–	inactive	–	–	inactive	inactive	4.51	inactive	–	inactive	–	–	-36.3	27.3 µM (active)	inactive	inactive	–
CCCCOC(=O)c1ccccc1C(=O)OCC(CC)CCCC (stereo not drawn)	inactive	inactive	inactive	inactive	inactive	inactive	inactive	inactive	inactive	-10	inactive	inactive	inactive	inactive	inactive	–	–	–	inactive	–
CC(C(=O)O)c1ccc(C(=O)c2ccccc2)s1 (stereo not drawn)	inactive	inactive	inactive	inactive	inactive	inactive	inactive	inactive	inactive	4.65	inactive	inactive	inactive	inactive	–	–	–	–	inactive	–
CCCCCCCCCCCCCCC1CO1 (stereo not drawn)	inactive	inactive	inactive	inactive	inactive	inactive	inactive	inactive	inactive	0.82	inactive	inactive	inactive	inactive	inactive	–	–	inactive	inactive	–

Structure (SMILES)	Potency [1]	Potency [2]	Potency [3]	Potency [4]	Potency [5]	Potency [6]	Potency [7]	Potency [8]	Potency [9]	max response [10] [%]	Potency [11]	Potency [12]	Potency [13]	Potency [14]	outcome [15]	activity change, positive = activation [16] [%]	Potency [17]	Potency [18]	Potency [19]	Potency [10]
O=C(O)C(c1ccc(Cl)cc1)c1ccc(Cl)cc1	inactive	inactive	–	–	inactive	–	inactive	inactive	inactive	-1.91	inactive	inactive	inactive	inactive	inactive	-7.31	inactive	inactive	inactive	–
CN(c1nccc(=O)[nH]1)C1CCN(c2nc3ccccc3n2Cc2ccc(F)cc2)CC1	inactive	inactive	inactive	–	inactive	inactive	inactive	–	inactive	–	inactive	inactive	inactive	inactive	inactive	–	–	inactive	inactive	–
O=C=NC1CCC(CC2CCC(N=C=O)CC2)CC1 (stereo not drawn)	inactive	–	inactive	inactive	inactive	inactive	49 µM (active)	inactive	inactive	–	–	inactive	–	inactive	inactive	–	–	inactive	inactive	–
Cc1ccc(C(C)c2ccc(C)c(C)c2)cc1C	inactive	–	inactive	inactive	inactive	inactive	–	inactive	inactive	-0.95	inactive	inactive	inactive	inactive	inactive	–	–	inactive	inactive	–
Oc1ccc(Sc2ccc(O)cc2)cc1	inactive	inactive	inactive	20.5 µM (active)	inactive	inactive	inactive	–	inactive	–	inactive	inactive	inactive	inactive	inactive	–	–	inactive	–	22.9 µM (active)
N#Cc1cc2ccccc2c2ccccc12	inactive	inactive	inactive	–	inactive	inactive	–	inactive	inactive	-18.9	inactive	inactive	–	inactive	inactive	–	–	–	–	–
O=c1[nH]cnc2ccccc12	inactive	inactive	–	–	inactive	inactive	inactive	inactive	inactive	-7.9	inactive	inactive	inactive	inactive	inactive	–	–	inactive	inactive	–
CC(=O)Nc1ccc(/C=N/NC(N)=S)cc1	inactive	inactive	inactive	inactive	inactive	inactive	inactive	inactive	inactive	0.836	inactive	inactive	inactive	inactive	inactive	–	–	inactive	inactive	–
CC(C)CC=O	inactive	inactive	inactive	inactive	inactive	inactive	–	inactive	inactive	6.71	inactive	inactive	inactive	inactive	–	–	–	inactive	inactive	–
COc1cc(C(C)(C)C)c(O)c(C(C)(C)C)c1	inactive	–	inactive	inactive	inactive	inactive	43.6 µM (active)	inactive	–	1.44	43.6 µM (active)	inactive	–	inactive	inactive	-4.21	inactive	–	–	–
Nc1cnn([C@@H]2O[C@H](CO)[C@@H](O)[C@H]2O)c(=O)n1	inactive	inactive	inactive	inactive	inactive	inactive	inactive	inactive	–	-6.05	inactive	inactive	inactive	inactive	inactive	–	–	inactive	inactive	–
CC(C)(C)c1ccc(OCC2CO2)cc1 (stereo not drawn)	inactive	–	inactive	inactive	inactive	inactive	50 µM (active)	inactive	inactive	-5.37	–	inactive	inactive	inactive	inactive	3.37	inactive	inactive	–	–
CC(C)(Oc1ccc(Cl)cc1)C(=O)OCCCOC(=O)C(C)(C)Oc1ccc(Cl)cc1	inactive	inactive	inactive	inactive	inactive	inactive	inactive	–	inactive	-17.7	inactive	inactive	inactive	inactive	–	–	–	–	inactive	–
CC(=O)NCCCS(=O)(=O)O	inactive	inactive	–	inactive	18.9 µM (active)	inactive	16.9 µM (active)	inactive	inactive	14.9	16.9 µM (active)	inactive	18.9 µM (active)	inactive	inactive	–	–	18.9 µM (active)	18.9 µM (active)	–
NC1CCN(c2nc3c(cc2F)c(=O)c(C(=O)O)cn3-c2ccc(F)cc2F)C1 (stereo not drawn)	inactive	inactive	–	inactive	inactive	inactive	inactive	–	–	-1.98	inactive	–	–	inactive	inactive	–	inactive	inactive	inactive	–
Cc1c(Cn2ccnc2)c2ccccc2n1CCC(=O)O	inactive	–	inactive	–	inactive	inactive	inactive	inactive	–	4.63	inactive	inactive	–	inactive	inactive	–	–	–	inactive	–
